Results on eight compounds are retold here after PubChem BioAssay (Tox21).

A number with no mark means an inactive call. Records with an inconclusive call do not appear. Active and inactive are the calls of the source. Unless noted, the call rests on the fitted dose curve; in most records, active means well fitted curve in the direction sought with a large enough effect in the repeat runs; inconclusive means weak or mixed curves; inactive means no such curve, though single readings can be large; an effect the other way counts as inactive or inconclusive.

The nature of assay [1]: qHTS assay to identify small molecule agonists of H2AX (AID 1224845; active means well fitted activation curve with a large enough effect in the signal ratio in the repeat runs, not every such curve was filed as active; the % refers to the signal ratio). The procedure, abridged:
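Wild-type CHO-K1 cells plated overnight, then exposed 3 hr at 37C to compounds at 15 concentrations (0.76% DMSO). Lysed, then HTRF anti-pH2AX(S139)-cryptate/anti-H2AX-d2 detection after 24 hr at room temperature; emissions 665 and 620 nm.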

The nature of assay [2]: qHTS assay to identify small molecule agonists of the hypoxia (HIF-1) signaling pathway (AID 1224846; active means well fitted activation curve with a large enough effect in the signal ratio in the repeat runs, not every such curve was filed as active; the % refers to the signal ratio). The procedure, abridged: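 Compounds from the Tox21 10K library, dissolved in DMSO, are tested for induction of a hypoxia response element–controlled beta-lactamase reporter in ME-180 cells. Exposure lasts 17 hrs at 37C after a 5 hr settling period, followed by CCF4-AM FRET substrate.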
On the technique in general: qHTS replaces the single test concentration by a dilution series.

A short description of assay [3]: qHTS assay to identify small molecule agonists of H2AX - cell viability counter screen (AID 1224847; calls by dose curve; further: top concentration of the series differs between compounds; nearly all actives have a fitted effect of over 30% in size). In short, it runs like this:
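After overnight plating of 1000 CHO-K1 cells per well, a 15-concentration compound series was applied for 3 hr at 37C. Luminescence from CellTiter-Glo, read following 30 min at room temperature, reflected cell viability.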

Assay [4] is described as follows: qHTS RealTime-Glo MT Cell Viability Assay in HepG2 cells - 24 hour (AID 1224867). Further: nearly all actives have a fitted effect of over 50% in size. The procedure, abridged: (§1)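 Cell number in HepG2 cultures estimated from NanoLuc luminescence generated by metabolic reduction of a prosubstrate by living cells. The homogeneous, nonlytic format allowed repeated reads at 0, 8, 16, 24, 32 and 40 h of compound exposure.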
Assay [5] can be described thus: qHTS RealTime-Glo MT Cell Viability Assay in HEK293 cells - 32 hour (AID 1224868). Further: nearly all actives have a fitted effect of over 50% in size. Further: potency means the concentration at half of the fitted maximal effect. In short, it runs like this:
(§2)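 Homogeneous bioluminescent viability format in HEK293 cells (600 cells/well). Following 5 h at 37 C/5% CO2, 23 nL compound was pintooled; the signal was measured repeatedly during 40 h incubation.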

Assay [6] in a line: A CellTox Green Cytotoxicity Assay to monitor cytotoxicity in HEK293 cells - 0 hour (AID 1224869). Further: nearly all actives have a fitted effect of over 50% in size. In short, it runs like this:
(§3)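 Cells (HEK293, 600/well) and dye reagent are dispensed together. After 5 h at 37 C, 23 nL compound is pinned in. Plates stay at 37 C for 40 h with fluorescence read at 0h, 8h, 16h, 24h, 32h and 40h.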

Assay [7] in a line: qHTS RealTime-Glo MT Cell Viability Assay in HEK293 cells - 16 hour (AID 1224872). Further: top concentration of the series differs between compounds; nearly all actives have a fitted effect of over 50% in size. The procedure, abridged:
as §2

The nature of assay [8]: qHTS RealTime-Glo MT Cell Viability Assay in HepG2 cells - 8 hour (AID 1224873). Further: nearly all actives have a fitted effect of over 55% in size. The procedure, abridged: (§4)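 HepG2 cells mixed with RealTime-Glo MT reagents (NanoLuc plus cell-permeant prosubstrate) were seeded at 600 cells/well, incubated 5 h at 37 C/5% CO2, then pinned with compounds in DMSO; nonlytic luminescence tracked viability during 40 h treatment.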
The nature of assay [9]: qHTS RealTime-Glo MT Cell Viability Assay in HEK293 cells - 40 hour (AID 1224874). Further: nearly all actives have a fitted effect of over 50% in size. Further: potency means the concentration at half of the fitted maximal effect. The note with it: RealTime-Glo luminescence; max response: active compounds read low. In short, it runs like this:
(§5)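 Real-time viability in HEK293: signal arises when living cells convert a prosubstrate for NanoLuc in the medium, so luminescence tracks viable cell number. Compound (23 nL, DMSO) added 5 h post-seeding; kinetic reads at 0–40 h, 37 C.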

Assay [10] can be described thus: qHTS RealTime-Glo MT Cell Viability Assay in HepG2 cells - 32 hour (AID 1224877). Further: nearly all actives have a fitted effect of over 55% in size. The procedure, abridged: as §1
Assay [11] is described as follows: qHTS RealTime-Glo MT Cell Viability Assay in HEK293 cells - 0 hour (AID 1224880). Further: top concentration of the series differs between compounds; nearly all actives have a fitted effect of over 45% in size. In short, it runs like this:
as §5

The nature of assay [12]: qHTS RealTime-Glo MT Cell Viability Assay in HepG2 cells - 40 hour (AID 1224870). Further: nearly all actives have a fitted effect of over 50% in size. In short, it runs like this:
as §4

Assay [13] in a line: A CellTox Green Cytotoxicity Assay to monitor cytotoxicity in HEK293 cells - 40 hour (AID 1224871). Further: nearly all actives have a fitted effect of over 45% in size. The procedure, abridged:
as §3

Assay [14] is described as follows: A CellTox Green Cytotoxicity Assay to monitor cytotoxicity in HEK293 cells - 24 hour (AID 1224875). Further: nearly all actives have a fitted effect of over 45% in size. The procedure, abridged:
as §3

Assay [15] can be described thus: A CellTox Green Cytotoxicity Assay to monitor cytotoxicity in HepG2 cells - 16 hour (AID 1224876). Further: nearly all actives have a fitted effect of over 45% in size. In short, it runs like this: (§6)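 Cells and non-lytic dye reagent are dispensed together (600 HepG2 cells/well) and incubated 5 h before DMSO compound transfer. Kinetic fluorescence is then recorded in the same wells during 40 h at 37 C.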
Assay [16] in a line: A CellTox Green Cytotoxicity Assay to monitor cytotoxicity in HepG2 cells - 24 hour (AID 1224878). Further: nearly all actives have a fitted effect of over 45% in size. The procedure, abridged: as §6
A short description of assay [17]: A CellTox Green Cytotoxicity Assay to monitor cytotoxicity in HepG2 cells - 40 hour (AID 1224879). Further: nearly all actives have a fitted effect of over 40% in size. The procedure, abridged:
as §6

Assay [18] is described as follows: qHTS assay to identify small molecule agonists of the estrogen related receptor (ERR) signaling pathway from Tox21 library (AID 1224849; calls by dose curve; further: nearly all actives have a fitted effect of over 15% in size). The note with it: ERR reporter cell line, ONE-Glo luciferase, 18 h; at 92.4 µM (top of the series) unless noted. The procedure, abridged:
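Cells carrying the ERR reporter were plated and allowed to settle for 6 h, exposed to library compounds for 18 h at 37 C, then lysed with ONE-Glo and luminescence measured.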

Assay [19] can be described thus: qHTS assay to identify small molecule agonists of the hypoxia (HIF-1) signaling pathway - cell viability counter screen (AID 1224844; calls by dose curve; further: nearly all actives have a fitted effect of over 50% in size). The procedure, abridged:
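Cytotoxicity was measured in parallel with the HRE-driven beta-lactamase readout: after 17 hrs of compound exposure at 37C, HRE-bla ME-180 cells received CellTiter-Glo and luminescence was recorded 30 min later.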

Assay [20] can be described thus: qHTS assay to identify small molecule antagonists of the estrogen related receptor (ERR) signaling pathway from Tox21 library (AID 1224848). Further: nearly all actives have a fitted effect of over 50% in size. The procedure, abridged:
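Tox21 10K compounds in DMSO tested for ERR pathway antagonism in NTP's ERR cell line; 18 h, 37 C exposure; ONE-Glo luminescence.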
On the % scale 0 is the no-effect control and ±100 the full control effect.

Turning to `CCCCOc1cc(C(=O)OCCN(CC)CC)ccc1N`, the Potency result in assay [1], in assay [3], in assay [4], in [5], in assay [6] and in assay [7] was “inactive” throughout. The Potency result in [8], in assay [10] and in assay [11] was “inactive” in each case. In addition, the outcome in [2] was inactive. In addition, the max response in assay [9] was -18%.
Take `CCOC(=O)CC(C)C`: the Potency entry in assay [1], in assay [3], in assay [4], in assay [5], in assay [6] and in assay [12] was “inactive” throughout. For the same compound, the Potency result in assay [13], in assay [7], in assay [8], in assay [14], in assay [15] and in assay [10] was “inactive” in each case. Further, the Potency entry in assay [16], in assay [17] and in [11] was “inactive” in each case. Further, in assay [2], the compound was called inactive. Also, the max response in [9] is 6.18%.
For the compound `O=C1[C@H](CC[C@H](O)c2ccc(F)cc2)[C@@H](c2ccc(O)cc2)N1c1ccc(F)cc1`, the Potency result in assay [1], in [3], in assay [4], in assay [6], in assay [12] and in [13] was “inactive” each time. Further, the Potency entry in assay [8], in [14], in [10], in assay [16], in [17] and in assay [11] was “inactive” throughout. For the same compound, in assay [2], the compound was called inactive. For the same compound, the activity change, positive = activation in [18] is -42.1% [at 42.5 µM]. In addition, the Potency in assay [5] and in assay [9] was 19 µM (active) throughout.
For `O=C(O)C1CCC(C(=O)O)CC1` (configuration not stated), the Potency entry in assay [19], in assay [3], in assay [4], in assay [5], in [6] and in [12] was “inactive” throughout. Moreover, the Potency entry in assay [13], in assay [7], in assay [8], in assay [14], in assay [15] and in assay [10] was “inactive” in each case. For the same compound, the Potency entry in assay [16], in assay [17] and in assay [11] was “inactive” throughout. In assay [9], the max response is -2.66%.
Consider `C=C(C)C(=O)OCCN(C)C`, for which the Potency result in assay [1], in assay [3], in [4], in assay [5], in [6] and in assay [12] was “inactive” each time. Further, the Potency entry in assay [13], in assay [7], in [8], in assay [14], in assay [15] and in assay [10] was “inactive” each time. The Potency entry in [16], in assay [17] and in assay [11] was “inactive” in each case. Besides, the outcome in assay [2] was inactive. Further, in [9], the max response is 0.256%.
As for `Cc1cccc(OCCOc2cccc(C)c2)c1`, the Potency result in assay [1], in assay [20], in assay [4], in assay [5], in [6] and in [12] was “inactive” in each case. Besides, the Potency result in [13], in [7], in assay [8], in assay [14], in [10] and in assay [11] was “inactive” in each case. The result in assay [2] was inactive. For the same compound, the activity change, positive = activation in [18] was 10.4%. Also, in assay [9], the max response is -15.5%.
In the case of `O=C(Cl)c1ccc([N+](=O)[O-])cc1`, the Potency result in [19], in assay [3], in assay [4], in assay [5], in [6] and in assay [12] was “inactive” in each case. For the same compound, the Potency result in assay [13], in [7], in assay [14], in [15], in [10] and in assay [16] was “inactive” throughout. The Potency result in [17] and in assay [11] was “inactive” each time. In [9], the max response was 7.36%.
With `CCCCCCCCCCCCCCCBr`, the Potency entry in assay [19], in assay [3], in [4], in assay [5], in assay [6] and in assay [12] was “inactive” in each case. For the same compound, the Potency entry in assay [13], in [7], in [14], in [15], in assay [10] and in assay [16] was “inactive” each time. Besides, the Potency result in assay [17] and in assay [11] was “inactive” each time. For the same compound, the max response in assay [9] was -1.7%.
